This is an account of results in PubChem BioAssay (NCI).

This is part of a sample that, as a whole, favours compounds with a hit. Of some 83,000 tested, about 20% had one in any assay.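 Single-concentration screen, 48 h exposure, 96-well plates. Endpoint: percent growth. Below 10 = active.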 A number with no mark means an inactive call. The source made the active and inactive calls.

The test system of the assay is SK-MEL-5 melanoma. Kind of assay: NCI-60 one-dose screen, 48 h (100 = growth as untreated, 0 = no growth, -100 = all killed). Conditions: 10 µM unless noted. The protocol:
Growth inhibition of the SK-MEL-5 human tumor cell line is measured as a screen for anti-cancer activity. Cells are grown in 96 well plates and exposed to the test compound for 48 hours. Compounds are tested at a single concentration, which is 10^-5 M for most compounds. The reported endpoint is percent growth (GI% or GIPRCNT), where numbers from 0 - 100% represent growth inhibition, and numbers from -100% - 0 represent cell death. For example, a value of 40 represents 60% growth inhibition. A value of 0 means no net growth occurred over the course of the experiment. A value of -40 indicates 40% of cells at the beginning of the experiment died by the end of the experiment. A value of -100 means all cells are dead at the end of the experiment.
NCI-60 Human Tumor Cell Lines Screen was performed using the standard one-dose NCI protocol, which is described in more detail at https://dtp.cancer.gov/discovery_development/nci-60/default.htm.
Compounds with GIPRCNT values below 10 were considered active. Activity score was based on GIPRCNT using the following formula: […]
Score is 0 for GIPRCNT values of 100 or above, 50 for GIPRCNT values of 0, and 100 for GIPRCNT values of -100.
Consider `CCOC(=O)C1=C(N)Oc2c(sc3c(C)cccc23)C1c1ccc(OC)cc1` (stereo not given), for which the growth is 52.5%.

Consider `CN1CCN(c2ccc(-c3cc4c(Nc5ccc(F)c(Cl)c5)ncnn4c3)cn2)CC1`, for which the growth is 100%.

Consider `C=C1CC[C@@]2(C#N)[C@H]3[C@H](CC[C@@H]2C)[C@@H](C)C[C@@H](CC(C)(C)C#N)[C@H]13`, for which the growth is 37.5%.

As to `CCCCCCCCCCCCCCCCCCOc1ccccc1CCCOP(=O)(O)OCC[N+](C)(C)C`, the growth is 80.9%.

Turning to `N#CC1=C(N)Oc2c(sc3c(Br)cccc23)C1c1ccc(Br)cc1` (stereo not given), the growth was 15.6%.

Consider `Cc1ccc2sc3c(NCCCN)nc4ccccc4c3c(=O)c2c1`, for which the growth is 90.6%.

Regarding `CCOC(=O)/C=C1\S/C(=N\Nc2ccc([N+](=O)[O-])cc2[N+](=O)[O-])N(Cc2ccccc2)C1=O`, the growth is 96.8%.

As to `COc1cc2cc(Oc3ccc(NC(=O)Nc4cccc(C(F)(F)F)c4)cc3)c(C)nc2cc1OCCN1CCOCC1`, the growth was 6.62% (active).

`C[C@H](C(=O)Nc1ccc(S(N)(=O)=O)cc1)S(=O)(=O)c1ccccc1`: the growth was 99.2%.

As to `N#Cc1c(-c2ccc(Cl)cc2)nc(NCCO)[nH]c1=O`, the growth is 107%.

For the compound `COc1cccc(Oc2ccccc2NC(=O)CNC(=O)c2cccc3ccccc23)c1`, the growth is 11.7% [5 µM].

Take `Fc1cc2c(cc1Cl)N(c1ncnc3ccc(-c4cnc5cnccn45)cc13)CC2`: the growth was 95.3%.

On to `COc1ccc(S(=O)(=O)n2cc(C3OC(c4cc(OC)c(OC)c(OC)c4)=NN3C(C)=O)c3ccccc32)cc1OC` (stereo not given), for which the growth is 76.4%.

Take `C#C[C@]1(O)CC[C@H]2[C@@H]3CC=C4c5sc(Nc6ccccc6)nc5CC[C@]4(C)[C@H]3CC[C@@]21C`: the growth was 14.2%.

Regarding `Cc1nc2ccccc2c(/C=C/c2ccccc2)c1C(=O)/C=C/c1ccc(C(F)(F)F)cc1`, the growth is -78.9% (active).

`COc1cccc(-c2nc(-c3ccc(NC(=O)C(C)C)cc3)[nH]c2-c2ccnc(Br)c2)c1`: the growth is 6.14% (active).

Turning to `COc1nc2ccc(C)cc2cc1-c1nc2c(cnn2-c2ccc(Br)cc2)c(=O)[nH]1`, the growth is 51.1%.

Take `COc1ccc(C2C(N)=NNC2c2cccc(O)c2)cc1` (stereo not given): the growth is 101%.

Consider `N[C@@H](Cc1ccccc1)[C@@H](O)C(=O)NCc1ccc(F)cc1`, for which the growth was 102%.

Turning to `CCOC(=O)Cn1c(C)c(/C=N/NC(=O)c2cc3c(ccc4ccccc43)o2)c2ccccc21`, the growth was 7.35% (active).

Take `COC(=O)CCC/C=C\C[C@H]1C=CC(=O)/C1=C/C[C@@H](O)CCc1cccc(C(F)(F)F)c1`: the growth was -83.3% (active).

Regarding `CNCCCNc1nc2ccccc2c2c(=O)c3cc(OC)ccc3sc12`, the growth was 91.6%.

Consider `CCCCCCCCCCCCCCCCCC1OCC(COC(=O)O[C@]2(CC)C(=O)OCc3c2cc2n(c3=O)Cc3cc4ccccc4nc3-2)O1` (stereo not given in full), for which the growth was 84.6%.

`O=C(N/N=C/[C@H](O)[C@@H](O)[C@@H](O)[C@H](O)CO)c1ccc(NC(=O)c2cccnc2)cc1`: the growth was 104%.

Turning to `Cc1cc(O)c(C2=NN(c3ccc(S(N)(=O)=O)cc3)C(c3ccccc3O)C2)cc1Cl` (stereo not given), the growth was 36.8%.

On to `Fc1cc(-c2nnc3sc(-c4ccc(Cl)cc4Cl)nn23)c(Cl)cc1Cl`, for which the growth is 67.4%.

As to `O=C(Nn1c(NCC(=O)N2c3ccccc3Sc3ccccc32)nnc1-c1ccc(O)cc1)c1ccccc1`, the growth is 107%.

Take `N#Cc1c(-c2ccc(Cl)cc2)nc2c(c(-c3ccccc3)nn2-c2ccccc2)c1-c1ccc(O)cc1`: the growth is 56.3%.

Consider `COc1cc(C)c(Cc2cnc(N)nc2N)cc1OC`, for which the growth was 105%.

Regarding `O=c1c2cccc(Cl)c2sc2c(NCCCNCCO)nc3ccccc3c12`, the growth was 81.8%.

For the compound `Cc1ccc2c(n1)C(=O)C(Cl)=C(Nc1ccccc1C(C)C)C2=O`, the growth was 69%.

Turning to `CCCCCCNC(=O)Oc1ccc(/C(=C(\C)c2ccc(Cl)cc2)c2ccc(OCCN(CC)CC)cc2)cc1`, the growth was 51.9%.

As to `CC/C=C\C[C@@H](O)C/C=C1/C(=O)C=C[C@H]1C/C=C\CCCC(=O)OC`, the growth was -82.2% (active).

Consider `Cc1[nH]c(C(=O)Nc2ccc(C(=O)NCCN)cc2OC(C)C)c(Cl)c1Cl`, for which the growth is 71.2%.

For the compound `O=C(/C=C/c1sc(Cl)nc1Cl)c1ccc(Br)cc1`, the growth was 89.2%.

In the case of `Cc1nc2nc(SCC(=O)O)[nH]c2c(=O)[nH]1`, the growth is 100%.

Turning to `COc1cc(C2CC(c3ccc(N(C)C)cc3)=NN2C(C)=O)cc(OC)c1OC` (stereo not given), the growth was 9% (active).

`N#Cc1c(Nc2cccc(Cl)c2)sc(C(=O)c2cc3cc(Cl)ccc3o2)c1N`: the growth was 73.4%.

For `C[C@]12CC[C@@H]3c4cc(OC(F)F)c(OS(N)(=O)=O)cc4CC[C@H]3[C@@H]1CC[C@@H]2O`, the growth is 6.56% (active).

Turning to `O=c1c2cc(F)ccc2sc2c(N3CCNCC3)nc3ccccc3c12`, the growth was 76.8%.
